LEDGF integ inh: blocks HIV-1 LEDGF/p75-dependent DNA integration; AID 743269; TR-FRET IN-LEDGF/p75 DNA integration, Eu/Cy5; inhibition, % at 3.7 µM; 370,000 compounds, 0.64% hits;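 active = inhibition above the screen-wide mean plus 3 SD, cut at about 13% in these data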;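 note: signal is the Cy5 over europium emission ratio at 671 and 618 nm; 0% = plate median of compound wells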
PRMT1 FP inh: blocks human protein arginine methyltransferase 1; inhibition, % at 2.79 µM; recombinant PRMT1, activity-based probe fluorescence polarization; 370,000 compounds, 1.3% hits; Q99873; AID 652257;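 active = inhibition above about 21% made by adding two undisclosed values, limit read from the data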
MBD2 inh: MBD2-methylated oligo binding inhibition | 370,000 compounds, 0.31% hits | inhibition, % at 4.4 µM | TR-FRET, MBD2 binding to methylated oligonucleotide; in the data active = inhibition above about 13%
Target sequence (Q9UBB5 whole entry, looked up): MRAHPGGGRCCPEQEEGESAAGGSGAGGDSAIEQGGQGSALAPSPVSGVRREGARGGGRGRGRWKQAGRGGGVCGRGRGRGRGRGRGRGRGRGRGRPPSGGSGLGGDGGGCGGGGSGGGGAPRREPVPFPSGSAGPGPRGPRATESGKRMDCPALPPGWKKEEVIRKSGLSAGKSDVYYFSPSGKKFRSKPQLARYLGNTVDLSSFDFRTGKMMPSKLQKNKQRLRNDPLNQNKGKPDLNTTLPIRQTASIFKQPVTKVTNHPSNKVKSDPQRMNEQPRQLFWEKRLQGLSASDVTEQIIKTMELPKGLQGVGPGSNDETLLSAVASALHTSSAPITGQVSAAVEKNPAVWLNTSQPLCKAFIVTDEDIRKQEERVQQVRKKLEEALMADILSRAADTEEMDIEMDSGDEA
UHRF1 MBD2 ctr: human UHRF1 methylated DNA binding inhibitors; Q96T88; UHRF1 binding to methylated oligo, TR-FRET; inhibition, % at 4.4 µM; 370,000 compounds, 0.75% hits; AID 687016; in the data active = inhibition above about 21%;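 note: UHRF1 SRA domain binding a hemimethylated CpG hairpin DNA probe; 0% = median of test compound wells and 100% = reference inhibitor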
* marks the source's active call; other numbers are inactive results. A selection: hits, their analogues and other compounds. The true share with any hit is near 2.5%.

SMILES | LEDGF integ inh | PRMT1 FP inh | MBD2 inh | UHRF1 MBD2 ctr
CCn1c(SCc2nc3sc(C(=O)O)c(C)c3c(=O)[nH]2)nc2ccccc21 | 6 | 10 | 7 | 25*
CC(C)(C)NC(=O)CN(CCN1CCOCC1)C(=O)CNS(=O)(=O)c1ccccc1 | -6 | 1 | -3 | -3
CCOc1cc(CNCCO)ccc1OCC(=O)NC(C)(C)C | 2 | 1 | -1 | 4
COc1ccc(CNC(=O)CC[C@H]2O[C@@H](n3cc(C)c(=O)[nH]c3=O)C[C@@H]2O)cc1 | -2 | 7 | 1 | 2
COc1cc(NC(C)CCCNC(C)C)c2ncccc2c1OC (stereo not given) | 14* | 2 | -7 | -1
CCSc1nnc(CNc2ccc(C)cc2)n1C | 0 | 6 | 11 | 24*
CCN1CC=C2C(C#N)=C(N)C(C#N)(C#N)C(c3cc(Cl)ccc3Cl)C2C1 (stereo not given) | -1 | 25* | -2 | -3
Cc1nc(C(F)(F)F)ccc1C(=O)NCC(O)c1ccccc1 (stereo not given) | -5 | 1 | 4 | 46*
N#CCNC1CC(=O)N(c2ccc(F)cc2)C1=O (stereo not given) | 1 | 22* | 5 | 0
CC(C)CC1Nc2ncnc(N3CCOCC3)c2N(Cc2ccccc2)C1=O (stereo not given) | 2 | 0 | 1 | 0
Nc1nc2c(c(=O)[nH]1)C(c1cccc3ccccc13)C1=C(N2)c2ccccc2C1=O (stereo not given) | 3 | 9 | -2 | -4
COc1ccc(S(=O)(=O)N/N=C(/C)c2ccncc2)cc1 | 1 | 4 | 2 | 27*
O=C1Nc2ccccc2C1=Nc1ccc2[nH]c3ccccc3c2c1 | 0 | 8 | -11 | -6
O=C1C(=Cc2cccs2)CCc2ccccc21 | 5 | -1 | -2 | -1
CCCCN(CCCNC(=O)Cn1nc(CC)n2c(cc3sc(C)cc32)c1=O)Cc1ccccc1 | -3 | 0 | 5 | 0
COCCNC(=O)C1Nc2ccc(C(F)(F)F)cc2C2C=CCC12 (stereo not given) | 3 | 9 | -7 | -6
CC1CCN(C(=S)NC(=O)c2ccccc2)CC1 | -1 | 0 | -4 | 38*
CC(C)NC(=O)C1(C)CCN1C(=O)c1ccccc1 (stereo not given) | -2 | 2 | 3 | 2
N#CC1=C(N)C2=CCCC[C@H]2[C@H](c2ccccc2)C1(C#N)C#N | 0 | 24* | 6 | 3
CCOC(=O)c1c(C)[nH]c(C(=O)COC(=O)[C@H](C)N2C(=O)C3CCCCC3C2=O)c1C (stereo not given in full) | -3 | 4 | 0 | 3
CC(=O)C1=CCC(c2ccc(F)cc2)N(S(=O)(=O)c2ccc(C)cc2)C1 (stereo not given) | 0 | -1 | 0 | -1
Nc1ccc2nc(SCc3ccccc3F)sc2c1 | 0 | 0 | -1 | 23*
Cc1ccc2c(c1)sc(C)[n+]2CCCS(=O)(=O)[O-] | -4 | 62* | 2 | 2
CC1CC(C)CN(C(=O)C(C)N(C)CC(=O)Nc2ccccc2Cl)C1 (stereo not given) | 4 | -8 | -7 | -2
Cc1ccc([C@@H]2CC(=O)[C@@H]3CN(S(=O)(=O)c4ccc(C)cc4)[C@H](c4ccccc4)C[C@@H]3N2S(=O)(=O)c2ccc(C)cc2)cc1 | -1 | 3 | -5 | 1
SMILES | LEDGF integ inh | PRMT1 FP inh | MBD2 inh | UHRF1 MBD2 ctr
CCOc1ccc2nc(/N=C/c3nc(-c4ccc(Br)cc4)oc3O)sc2c1 | -6 | -2 | -6 | -4
CS(=O)(=O)N1CCc2cc(C(=O)N3CCN(c4ccccc4F)CC3)ccc21 | 4 | -5 | 5 | 23*
Cc1ccc(C2CC(c3ccc(Cl)cc3)=NNC2=O)cc1 (stereo not given) | -1 | 0 | -5 | -3
COc1ccc(NC(=S)NN2CCN(C)CC2)cc1OC | 3 | 2 | -1 | 22*
O=c1ccc2cc3c([nH]c4ccc(Br)cc43)oc-2c1O | 66* | 91* | 1 | 19
Cc1ccc(NC(=O)CS(=O)CC(=O)Nc2ccccc2-c2ccc(C)o2)cc1 (stereo not given) | -1 | 51* | -6 | -3
O=C1C=CC2(C=C1)O[C@H](Cc1ccccc1)[C@@H](Cc1ccccc1)O2 | 1 | 51* | 2 | 5
COC(=O)c1ccc(NS(=O)(=O)c2cc3c4c(c2)CCC(=O)N4CCC3)cc1 | 0 | -2 | -6 | -3
COc1ccc(CCCNC(=O)C2CCC(=O)N(Cc3ccc(Cl)cc3)C2)cc1 (stereo not given) | -3 | 4 | 4 | 26*
COc1ccccc1C(NC(=O)C1CCN(CCOc2ccc(Cl)cc2)CC1)c1ccccn1 (stereo not given) | 2 | -2 | -2 | 1
O=C(CSc1nc2cc([N+](=O)[O-])ccc2n1-c1ccccc1)NCc1ccc2c(c1)OCO2 | 2 | 24* | -6 | -5
COc1ccc(C(=O)Nc2ccc3c(c2)nc(CN2CCCC2)n3C)cc1 | -1 | 0 | 1 | 34*
Cc1ccc(CNC(=O)c2cn(C)c(=O)c3c2c2ccccc2n3C)o1 | -1 | 22* | 1 | -3
Cc1ccc(COC(=O)c2cccc(S(=O)(=O)N3CCCCCC3)c2)cc1 | 3 | 2 | 8 | 25*
COCC(C)OC(=O)/C(C#N)=C\c1coc2ccc(C)cc2c1=O (stereo not given) | 4 | -3 | -2 | 45*
CC(=O)NC(C)(c1ccccc1)c1nc(-c2cccc3cccnc23)cs1 (stereo not given) | 4 | -4 | 4 | -2
Cc1cc(C(C)(C)C)nc2[nH]n(-c3ccccc3)c(=O)c12 | -4 | -2 | -10 | -5
O=C(CCc1nc2ccccc2c(=O)[nH]1)Nc1cc(Cl)ccc1N1CCCC1 | -5 | 1 | 3 | 32*
CCn1cc(C(=O)NCCCN2CCN(C)CC2)c(=O)c2cc(S(=O)(=O)N3CCc4ccccc4C3)ccc21 | -1 | 2 | -6 | 41*
N#CCc1cccnc1Sc1ccc(Cl)cc1 | 1 | 2 | 2 | 26*
CCCCCC/C(C)=C1/SC(=S)NC1=O | 0 | 19 | 3 | 17
O=C(OCC(=O)N1CCN(c2ccccc2)CC1)c1ccc2ncsc2c1 | 6 | 23* | 4 | 1
Cc1ccc(OCC(=O)NCCc2c[nH]c3ccccc23)cc1 | 0 | -2 | 3 | 0
CCCN1CCCc2cc(CN)ccc21 | 35* | 8 | 3 | 12
Nc1[nH]n(-c2ccccc2)c(=O)c1N=Nc1ccccc1 | -6 | -1 | -6 | -5
O=c1cc(OCc2ccccc2)cc[nH]1 | 24* | 2 | 0 | -2
Cc1ccc(C2=NN=C(NC(=O)CSc3nc(C)cc(C)n3)SC2)cc1 | -2 | 91* | 0 | 0
CCOC(=O)N1CCN(C(=O)C[C@H]2C[C@@]3(C(=O)OC)C(=C[C@H](C4CCCC4)O[C@@H]3C)N(Cc3ccc(Cl)cc3Cl)C2=O)CC1 | -1 | 0 | -2 | -4
CCN(CC)C(=O)CSc1nnc(COc2ccc(OC)cc2)n1N | -8 | 2 | 4 | 8
